Measured values reported in publication PMC5700166.
Positions count from the first letter of the chain named.

How the values were obtained:
Experiment in all cases: protein-binding microarray (PBM); PBM: ~300 nM protein, 6 mM HEPES pH 7.8, 80 mM KCl, 0.5 mM EDTA, 0.5 mM EGTA, 6% glycerol, 35 ng/ul poly-dIdC, 1% milk, 1 h, room temperature; Ap Aiptasia and Nv Nematostella (sea anemones) / Co Capsaspora / Aq Amphimedon (sponge) / Dm Drosophila / Hu human; RHD is the Rel homology domain; high values mean tight binding
Details in all cases: dsDNA, one strand shown
GST-Ap-NF-kB RHD = target: T1, GST-Ap-NF-kB RHD (Exaiptasia pallida (Aiptasia), UniProt A0A913YAJ5 2-422)
T1 sequence: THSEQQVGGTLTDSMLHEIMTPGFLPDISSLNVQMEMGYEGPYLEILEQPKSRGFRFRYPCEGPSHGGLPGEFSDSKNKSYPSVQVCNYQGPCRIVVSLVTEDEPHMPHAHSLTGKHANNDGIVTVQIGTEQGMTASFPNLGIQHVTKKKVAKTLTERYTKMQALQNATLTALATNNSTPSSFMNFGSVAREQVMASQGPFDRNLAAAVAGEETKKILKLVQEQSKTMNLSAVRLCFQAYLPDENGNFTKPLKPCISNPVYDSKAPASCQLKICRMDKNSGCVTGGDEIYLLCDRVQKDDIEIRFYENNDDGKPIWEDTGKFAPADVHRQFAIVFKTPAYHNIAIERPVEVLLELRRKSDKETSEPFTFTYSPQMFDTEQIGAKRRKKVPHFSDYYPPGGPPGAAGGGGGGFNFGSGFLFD

[1] = target: T2, GST-Nv-NF-kB (Cys allele) (Nematostella vectensis, UniProt E5G601 2-411)
T2 sequence: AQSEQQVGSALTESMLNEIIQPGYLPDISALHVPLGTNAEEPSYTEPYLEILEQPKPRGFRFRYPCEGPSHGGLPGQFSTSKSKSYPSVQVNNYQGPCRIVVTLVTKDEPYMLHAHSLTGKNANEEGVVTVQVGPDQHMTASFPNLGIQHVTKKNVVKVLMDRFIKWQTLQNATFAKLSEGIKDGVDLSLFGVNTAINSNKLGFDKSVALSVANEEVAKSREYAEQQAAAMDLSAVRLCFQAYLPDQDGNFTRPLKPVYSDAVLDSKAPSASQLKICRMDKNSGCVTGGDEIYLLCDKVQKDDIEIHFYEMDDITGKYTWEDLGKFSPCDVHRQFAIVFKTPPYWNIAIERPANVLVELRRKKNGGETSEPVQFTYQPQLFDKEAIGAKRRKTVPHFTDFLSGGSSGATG

[2] = target: T3, GST-Nv-NF-kB (Ser allele) (Nematostella vectensis, UniProt A7UNT2 2-411)
T3 sequence: T2 sequence with Q21R, C66S, S207N, E215Q, V217A, E225K, A268E, D399E

GST-Co-NF-kB = target: T4, GST-Co-NF-kB (Capsaspora owczarzaki, UniProt F1ARL5 200-546)
T4 sequence: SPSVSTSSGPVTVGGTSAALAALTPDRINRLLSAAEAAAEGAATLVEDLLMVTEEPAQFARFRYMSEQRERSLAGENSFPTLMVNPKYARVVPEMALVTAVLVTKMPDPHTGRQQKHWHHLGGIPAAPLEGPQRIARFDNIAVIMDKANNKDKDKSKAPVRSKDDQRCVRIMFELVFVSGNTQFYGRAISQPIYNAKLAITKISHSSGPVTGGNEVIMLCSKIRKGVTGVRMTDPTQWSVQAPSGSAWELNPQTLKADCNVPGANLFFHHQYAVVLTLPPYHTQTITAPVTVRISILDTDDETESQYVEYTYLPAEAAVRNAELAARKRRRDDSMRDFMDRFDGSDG

GST-Dm-Relish = target: T5, GST-Dm-Relish (Drosophila melanogaster, UniProt Q94527 99-473)
T5 sequence: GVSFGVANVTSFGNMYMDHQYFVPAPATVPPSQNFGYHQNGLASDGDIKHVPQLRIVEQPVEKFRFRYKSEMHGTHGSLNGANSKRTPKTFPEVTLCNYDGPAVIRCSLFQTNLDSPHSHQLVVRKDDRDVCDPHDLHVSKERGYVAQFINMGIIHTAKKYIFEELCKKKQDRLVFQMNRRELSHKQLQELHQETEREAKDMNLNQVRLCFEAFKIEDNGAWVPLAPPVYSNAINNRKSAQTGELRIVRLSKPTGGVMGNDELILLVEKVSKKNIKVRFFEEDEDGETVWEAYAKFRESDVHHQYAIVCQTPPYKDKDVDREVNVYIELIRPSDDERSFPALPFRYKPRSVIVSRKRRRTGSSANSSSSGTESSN

GST-Aq-NF-kB = target: T6, GST-Aq-NF-kB (Amphimedon queenslandica, UniProt A9Y5G7 2-389)
T6 sequence: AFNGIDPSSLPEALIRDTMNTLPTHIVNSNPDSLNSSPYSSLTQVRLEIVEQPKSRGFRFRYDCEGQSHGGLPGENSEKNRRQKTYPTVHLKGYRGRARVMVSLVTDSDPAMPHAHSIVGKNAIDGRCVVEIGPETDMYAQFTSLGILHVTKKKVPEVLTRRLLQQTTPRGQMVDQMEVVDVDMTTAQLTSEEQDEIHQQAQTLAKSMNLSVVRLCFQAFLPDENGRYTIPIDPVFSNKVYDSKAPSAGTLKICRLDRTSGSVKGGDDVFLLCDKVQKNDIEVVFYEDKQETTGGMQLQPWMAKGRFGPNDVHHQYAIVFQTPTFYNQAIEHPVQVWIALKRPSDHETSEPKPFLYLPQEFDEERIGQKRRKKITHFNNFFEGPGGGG

GST-Hu-p50 = GST-Hu-p50 (Homo sapiens, UniProt P19838 7-356)
GST-Hu-p50, sequence (P19838 7-356): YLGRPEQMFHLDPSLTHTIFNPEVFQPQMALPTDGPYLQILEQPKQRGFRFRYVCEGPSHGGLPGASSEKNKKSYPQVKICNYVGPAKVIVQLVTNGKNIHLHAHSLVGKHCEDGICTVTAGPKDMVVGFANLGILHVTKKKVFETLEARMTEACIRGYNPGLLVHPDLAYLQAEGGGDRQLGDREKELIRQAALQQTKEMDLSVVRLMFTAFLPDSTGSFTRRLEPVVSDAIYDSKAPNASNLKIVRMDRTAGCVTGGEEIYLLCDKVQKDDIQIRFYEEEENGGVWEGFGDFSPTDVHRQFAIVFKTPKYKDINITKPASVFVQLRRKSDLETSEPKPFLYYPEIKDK

Sequence	binding signal (GST-Ap-NF-kB RHD) [z-score]	binding signal [1] [z-score]	binding signal [2] [z-score]	binding signal (GST-Co-NF-kB) [z-score]	binding signal (GST-Dm-Relish) [z-score]	binding signal (GST-Aq-NF-kB) [z-score]	binding signal (GST-Hu-p50) [z-score]
CCGATTAACATCAGGGGAGGTTATGATGTTAATCGGGTCTTGATTCGCTTGACGCTGCTG	4.62	3.22	4.77	4.52	1.82	3.84	3.74
CCGATTAACATCACCCCTTCCCCTGATGTTAATCGGGTCTTGATTCGCTTGACGCTGCTG	4.7	3.88	4.86	5.6	2.5	3.85	3.3
CCGATTAACATCACATTCCCCCCTGATGTTAATCGGGTCTTGATTCGCTTGACGCTGCTG	6.91	6.39	6.97	8.44	4.58	5.7	5.73
CCGATTAACATCAAGGGAATGCCTGATGTTAATCGGGTCTTGATTCGCTTGACGCTGCTG	2.72	3.58	2.83	1.06	2.97	4.2	1.87
CCGATTAACATCAGGGGGTTGACTGATGTTAATCGGGTCTTGATTCGCTTGACGCTGCTG	4.64	3.2	3.62	1.93	4.51	3.95	4.25
CCGATTAACATCAATGCCCCCCCTGATGTTAATCGGGTCTTGATTCGCTTGACGCTGCTG	5.2	2.82	3.53	5.03	4.02	4.04	4.02
CCGATTAACATCACGGGGATTCCTGATGTTAATCGGGTCTTGATTCGCTTGACGCTGCTG	9.77	9.58	8.87	4.28	10.6	7.41	6.46
CCGATTAACATCAAATTTCCCAGTGATGTTAATCGGGTCTTGATTCGCTTGACGCTGCTG	2.47	3.48	3.63	4.39	2.71	3.48	3.07
CCGATTAACATCAAATTCCCGCCTGATGTTAATCGGGTCTTGATTCGCTTGACGCTGCTG	3.27	4.23	4.63	3.86	3.49	3.39	3.12
CCGATTAACATCAAGGGGGATCCTGATGTTAATCGGGTCTTGATTCGCTTGACGCTGCTG	8.33	6.38	7.04	3.07	8.84	6.34	6.91
CCGATTAACATCACGAATCCCCCTGATGTTAATCGGGTCTTGATTCGCTTGACGCTGCTG	8.06	6.45	7.96	5.16	6.03	5.26	6.72
CCGATTAACATCAAGGGGAATACTGATGTTAATCGGGTCTTGATTCGCTTGACGCTGCTG	8.04	9.26	8.56	6.16	6.38	6.62	6.33
CCGATTAACATCAAGAATCCCCCTGATGTTAATCGGGTCTTGATTCGCTTGACGCTGCTG	9.83	9.82	10.5	6.36	9.1	7.61	7.83
CCGATTAACATCAGGGGGAAAGATGATGTTAATCGGGTCTTGATTCGCTTGACGCTGCTG	5.81	5.7	7.72	8.03	2.89	5.04	5.75
CCGATTAACATCACTATACCCCCTGATGTTAATCGGGTCTTGATTCGCTTGACGCTGCTG	4.71	2.52	3.85	4.36	2.21	2.68	3.41
CCGATTAACATCAGGGGAAACTATGATGTTAATCGGGTCTTGATTCGCTTGACGCTGCTG	6.82	7.81	10.9	9.61	3.46	5.53	6.14
CCGATTAACATCAGGGGGAACCCTGATGTTAATCGGGTCTTGATTCGCTTGACGCTGCTG	8.64	7.75	7.25	8.49	9.93	8.13	6.39
CCGATTAACATCAAAACCCCCCTTGATGTTAATCGGGTCTTGATTCGCTTGACGCTGCTG	8.76	7.32	7.84	3.85	10.5	8.03	7
CCGATTAACATCAGGGGAAAGTATGATGTTAATCGGGTCTTGATTCGCTTGACGCTGCTG	6.56	7.79	9.37	7.64	2.88	5.82	5.75
CCGATTAACATCAAATTCCCAGGTGATGTTAATCGGGTCTTGATTCGCTTGACGCTGCTG	2.43	3.11	3.64	3.53	3.69	2.4	4.02
CCGATTAACATCAAGGGGATCCCTGATGTTAATCGGGTCTTGATTCGCTTGACGCTGCTG	9.22	6.41	7.34	3.82	10.3	6.69	5.5
CCGATTAACATCAGGGGAAATCATGATGTTAATCGGGTCTTGATTCGCTTGACGCTGCTG	7.92	8.72	11.1	7.67	5.47	5.97	6.18
